This is a sample that favours compounds with a hit; in the whole collection about 6.3% have one here.
Gal4-VP16 FLuc: VP16 counterscreen qHTS for inhibitors of ROR gamma transcriptional activity. Drosophila S2 Gal4-VP16 UAS-luciferase, luminescence, 20 h. Potency, µM (highest dose often 53.6 µM), for inactives: top-dose activity, negative = inhibition, usual class: inhibitors. hit rate 3.5% among 310,000;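 note: Gal4-VP16 expression switched on by copper sulfate through the metallothionein promoter; % is set by controls: 0 for no effect and ±100 for the full control effect; nearly all actives have a fitted effect of over 50% in size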
ATXN2 expr inh: Primary qHTS for Inhibitors of ATXN expression | HEK-293 ATXN2-luciferase reporter, luminescence, 24 h | Potency, µM (doses to about 57 µM), without a hit: top-dose activity change, negative = inhibition, usual class: inhibitors | hit rate 0.72% among 360,000 | AID 1745845, 2022; note: % is set by controls: 0 for no effect and ±100 for the full control effect; nearly all actives have a fitted effect of over 55% in size
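ATXN2-luciferase reporter cells (luciferase flanked by upstream and downstream ATXN2 gene portions) were treated 24 h at 37 °C with compounds at up to 57 uM. SteadyGlo luminescence gave expression; GF-AFC fluorescence gave viability.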
HepG2 viability: qHTS for Inhibitors of TGF-b: Cytotox Counterscreen | Potency, µM (titrated, usually from 46.1 µM), without a hit: at the highest dose activity change, negative = cytotoxicity, usual class: cytotoxic | hit rate 0.76% among 410,000 | HepG2 CAGA-GFP viability, ATP luminescence, 18 h | AID 588856, 2011
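HepG2 CAGA-GFP cells (1000/well, DMEM with 1% FBS) received compound, then TGF-beta at 500 pg/mL final, and were incubated 18 hours at 37 degrees C. Viability was read by CellTiter-Glo luminescence. Media-only wells were set as complete cell-killing and DMSO as no toxicity.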
RORgamma inh: qHTS for inhibitors of ROR gamma transcriptional activity. Nuclear receptor ROR-gamma (Mus musculus), P51450. Drosophila S2 Gal4-RORgamma UAS-luciferase reporter, 20 h. AID 2551, 2010. Potency, µM (titrated, usually from 53.6 µM), for inactives: top-dose activity change, negative = inhibition, most hits filed as inhibitors. hit rate 5.4% among 310,000; note: % is set by controls: 0 for no effect and ±100 for the full control effect; nearly all actives have a fitted effect of over 60% in size
Target sequence (P51450 whole entry, looked up, the tested form may be a part): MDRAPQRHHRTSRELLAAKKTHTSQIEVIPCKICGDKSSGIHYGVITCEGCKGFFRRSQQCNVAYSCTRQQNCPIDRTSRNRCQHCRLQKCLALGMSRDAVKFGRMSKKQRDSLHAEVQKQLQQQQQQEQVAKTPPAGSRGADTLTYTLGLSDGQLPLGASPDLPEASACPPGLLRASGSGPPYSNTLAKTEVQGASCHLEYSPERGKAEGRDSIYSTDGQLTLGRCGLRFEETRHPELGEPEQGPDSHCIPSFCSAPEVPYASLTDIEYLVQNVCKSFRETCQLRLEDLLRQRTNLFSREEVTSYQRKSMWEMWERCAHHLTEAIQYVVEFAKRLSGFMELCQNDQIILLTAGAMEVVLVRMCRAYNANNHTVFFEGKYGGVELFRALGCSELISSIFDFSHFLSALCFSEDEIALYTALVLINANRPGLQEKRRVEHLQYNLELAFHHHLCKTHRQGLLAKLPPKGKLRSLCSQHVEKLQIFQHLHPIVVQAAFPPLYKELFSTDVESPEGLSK
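Stable Schneider cell line, Gal4 DNA-binding domain fused to ROR gamma, UAS-luciferase. Cmpd 1 hr RT → CuSO4 700 uM final → 20 hr RT → luciferase reagent 10 min → luminescence.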
ATXN viability: Viability Counterscreen for Primary qHTS for Inhibitors of ATXN expression. Potency, µM (top dose mostly 56.7 µM), actives largely listed as cytotoxic. S2 cells (HEK-293 line with an ATXN2-luciferase reporter) viability, CellTiter-Fluor protease fluorescence, 24 h. AID 651635, 2014. hit rate 0.49% among 400,000; note: nearly all actives have a fitted effect of over 40% in size
TGFb inhibitor: qHTS for Inhibitors of TGF-b; hit rate 1.2% among 410,000; Potency, µM (doses to about 46.1 µM), for inactives: at the top dose activity, negative = inhibition, hits mostly inhibitors; HepG2 CAGA-GFP TGF-b/SMAD3 reporter, GFP fluorescence, 18 h; TGF-beta stimulated, 500 pg/mL final; note: % is set by controls: 0 for no effect and ±100 for the full control effect; nearly all actives have a fitted effect of over 65% in size
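HEPG2 CAGA-GFP reporter cells (1000/well, DMEM with 1% FBS) received compounds, then recombinant TGF-beta at 500 pg/mL final for 18 hours at 37 degrees C. Per-cell GFP summed per well was normalised to unstimulated and stimulated DMSO controls before curve fitting.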
Numbers without * were called inactive; i = inactive; ? = inconclusive; · = no result given; [ ] = dose if it differs, or a comment. Calls come from the whole dose curve; as a rule, active = well fitted curve in the direction sought with a large enough effect; inconclusive = small, poorly fitted or top-dose-only effect, or another doubt; inactive = no such curve, though single readings can be large; an effect the other way counts as inactive or inconclusive. Potency is the fitted concentration of half-maximal effect.

SMILES | Gal4-VP16 FLuc | ATXN2 expr inh | HepG2 viability | RORgamma inh | ATXN viability | TGFb inhibitor
O=[N+]([O-])c1ccc(Cl)cc1Sc1cccc2cccnc12 | -8% | 7% | -12% | -1% | i | 1%
Cc1[nH]nc2ccc(-c3cncc(OC[C@@H](N)Cc4ccccc4)c3)cc12 | · | 3.1µM* | · | · | · | ·
Oc1ccc(Nc2nc(-c3ccc(Cl)cc3)cs2)cc1 | 14µM* | · | · | ? | · | ·
CCOc1ccc2nc(S(=O)(=O)NC(=O)C3(C)CCN3C(=O)c3cc(C)n(C)n3)sc2c1 (stereo not drawn) | · | 24% | -5% | · | i | 0%
Cc1ccc(N(C(=O)c2cccc(C)c2)S(=O)(=O)c2ccc(Cl)cc2)cc1 | · | ? | -36% | · | i | ?
O=C(Nc1ccccc1)C1=C[C@@H](c2ccc(Br)cc2)C[C@@H](OCCCCO)O1 | 7.1µM* | 35% | -11% | ? | i | -18%
O=C(Nc1ccc(Br)cc1)c1ccccc1Br | · | -6% | -2% | · | i | 15%
CCOC(=O)CNC(=O)CSc1nnc(NC(=O)c2ccc(C)cc2)s1 | 6.3µM* | ? | -11% | 5.6µM* | i | 5%
O=C(c1ccc(Cn2cc(Br)cn2)o1)N1N=C(C(F)F)CC1(O)C(F)F (stereo not drawn) | -18% | 6% | -18% | 11µM* | i | -6%
Cc1occc1C(=O)N/N=C/c1ccc2c(c1)OCO2 | ? | ? | 11µM* | 7.9µM* | i | 0%
O=C(NCCc1nc2ccccc2n1CCCOc1ccccc1Cl)C1CCCCC1 | · | · | -14% | · | · | -20%
Cc1nc2ccccc2n1Cc1ccc(Cl)cc1 | 10µM* | -16% | -7% | ? | i | -15%
COc1ccc(C(=O)NC(=S)NCc2ccco2)cc1Br | 6.3µM* | 0% | -5% | 3.5µM* | i | -19%
O=C(Nc1ccncc1)c1cn(-c2ccccc2)nc1-c1cccs1 | 4% | 10% | -7% | 20% | i | -21%
COCC(=O)Nc1cc(C(=O)N2CCCCC2c2nccn2C)cc2nc(-c3ccccc3)n(C)c12 (stereo not drawn) | · | · | · | · | i | ·
Cc1nc(S/C(=C\c2ccc(-c3ccc(C(=O)O)c(Cl)c3)o2)C(=O)O)n[nH]1 | -2% | · | -9% | 11% | i | -14%
O=C(Cc1ccccc1F)Nc1nc(-c2ccc(F)c(F)c2)cs1 | -7% | -30% | -36% | ? | i | ?
CCS(=O)(=O)Nc1ccc(Cc2ccc(NS(=O)(=O)CC)cc2)cc1 | ? | -6% | -32% | 1.3µM* | i | -2%
Cn1nccc1C(=O)NC(=S)Nc1cc(Cl)cc(Cl)c1 | 13µM* | -16% | -11% | 2.5µM* | i | -1%
Cn1c(=O)c2nc(SCc3ccccc3)n(C)c2n(C)c1=O | · | 8% | -4% | · | i | -1%
Cc1ccc(-n2c(-c3ccncc3)n[nH]c2=S)cc1C | 4% | 4%[11.3 µM] | -9% | 26% | i | -1%
Cc1ccc(-c2ccc(C(=O)Nc3ccccc3)o2)c2ccccc12 | ? | -8% | -10% | ? | i | ?
O=C1C(=O)c2cccnc2-c2ncccc21 | · | 0.5µM* | 2µM* | · | 0.4µM* | 1.4µM*
Cc1cccc(C(=O)n2nc(-c3cccnc3)nc2NCc2ccccc2)c1 | · | 5% | -6% | · | i | -2%
CC(Oc1ccc(F)cc1)C(=O)Nc1nc(-c2ccccn2)cs1 (stereo not drawn) | · | 7.9µM* | 10% | · | ? | ?
SMILES | Gal4-VP16 FLuc | ATXN2 expr inh | HepG2 viability | RORgamma inh | ATXN viability | TGFb inhibitor
O=C(Nc1nccs1)c1cc2c(s1)-c1ccccc1OC2 | 4.5µM* | 10% | -26% | 5µM* | i | -30%
CCN(CC(=O)NCc1ccc(F)cc1)Cc1cc(=O)n2ccsc2n1 | -1% | 6% | -4% | 6% | i | 4%
CCc1ccc2[nH]c(O)c(N=Nc3nc(-c4ccccc4)cs3)c2c1 | ? | -22% | -21% | 13µM* | i | -10%
Cc1ccc(NC2=C(Cl)C(=O)OC2OC(=O)c2ccco2)cc1 (stereo not drawn) | -19% | -6% | -27% | 11µM* | i | -16%
COc1ccc2nc(NC(=O)C3COc4ccccc4O3)sc2c1 (stereo not drawn) | -51% | 79% | -22% | ? | i | -2%
COc1ccc(-n2c(=S)[nH]c3cc(C(=O)Nc4ccc(OC)c(OC)c4)ccc3c2=O)cc1 | -22% | -2% | 1% | -15% | i | 0%
Nc1cc(C(F)(F)F)ccc1S(=O)(=O)Nc1cccc2c1NCCC2 | · | · | -27% | · | · | ?
O=C(CCC(=O)N/N=C/c1ccccc1O)NCc1ccccc1 | -24% | -25% | -33% | 20µM* | i | 0%
CC(=O)NC(c1cccs1)c1cc([N+](=O)[O-])c2cccnc2c1O (stereo not drawn) | 16µM* | 13µM* | -10% | 6.3µM* | ? | ?
Cc1ccc(NC(=O)Cc2nn(C)c(=O)c3ccccc23)cc1F | 11µM* | -10% | -29% | -19% | i | 0%
COC1=CC(=O)C(O)=C/C1=C\C=C\c1ccccc1 | 13µM* | · | · | -95% | · | ·
COc1ccc(-c2nc3cnc(OC)nc3n(C[C@H]3CCCO3)c2=O)cc1 | -1% | · | · | -14% | · | ·
CCCCNC(=S)NCC(c1ccccc1)c1c[nH]c2ccccc12 (stereo not drawn) | ? | ? | -21% | ? | ? | ?
O=C(N/N=C/c1cc(Br)c(O)c(Br)c1O)c1ccc2c(c1)OCCO2 | 3.2µM* | ? | -4% | 4.5µM* | i | -27%
O=C(NNC(=S)NC(=O)c1ccc(Br)cc1)c1cccc([N+](=O)[O-])c1 | ? | · | -21% | 14µM* | i | ?
CC1=C(C(=O)N(C(C)C)C(C)C)CC(CC(=O)NCc2ccco2)C(=O)N1CCC1=CCCCC1 (stereo not drawn) | · | 0% | 7% | · | ? | ?
Cn1c(=O)c2c(nc(CN3CCc4ccccc4C3)n2CC(=O)c2ccccc2)n(C)c1=O | · | -5% | -31% | · | i | 7.9µM*
COc1ccc(C(CCNCc2ccc(OC(C)C)cc2)C(C)C)cc1 (stereo not drawn) | ? | ? | 22µM* | 13µM* | ? | ?

Screening data (PubChem BioAssay)
